Test results taken from the supplement of paper PMC3334620.
In all, about 33,000 sequences were measured (“E-score (-0.5 to 0.5)”: median about -0.016, highest 2% from about 0.3 on). This excerpt belongs to a sample that is enriched for the highest values.

The sequences below were run against T1, Yer184c (UniProt P39961) (assay: PBM E-score (8-mer binding enrichment) (E-score (-0.5 to 0.5)); higher = stronger / more preferred TF binding). Conditions: protein concentration: 100 nM; construct: GST-full length.
T1 sequence: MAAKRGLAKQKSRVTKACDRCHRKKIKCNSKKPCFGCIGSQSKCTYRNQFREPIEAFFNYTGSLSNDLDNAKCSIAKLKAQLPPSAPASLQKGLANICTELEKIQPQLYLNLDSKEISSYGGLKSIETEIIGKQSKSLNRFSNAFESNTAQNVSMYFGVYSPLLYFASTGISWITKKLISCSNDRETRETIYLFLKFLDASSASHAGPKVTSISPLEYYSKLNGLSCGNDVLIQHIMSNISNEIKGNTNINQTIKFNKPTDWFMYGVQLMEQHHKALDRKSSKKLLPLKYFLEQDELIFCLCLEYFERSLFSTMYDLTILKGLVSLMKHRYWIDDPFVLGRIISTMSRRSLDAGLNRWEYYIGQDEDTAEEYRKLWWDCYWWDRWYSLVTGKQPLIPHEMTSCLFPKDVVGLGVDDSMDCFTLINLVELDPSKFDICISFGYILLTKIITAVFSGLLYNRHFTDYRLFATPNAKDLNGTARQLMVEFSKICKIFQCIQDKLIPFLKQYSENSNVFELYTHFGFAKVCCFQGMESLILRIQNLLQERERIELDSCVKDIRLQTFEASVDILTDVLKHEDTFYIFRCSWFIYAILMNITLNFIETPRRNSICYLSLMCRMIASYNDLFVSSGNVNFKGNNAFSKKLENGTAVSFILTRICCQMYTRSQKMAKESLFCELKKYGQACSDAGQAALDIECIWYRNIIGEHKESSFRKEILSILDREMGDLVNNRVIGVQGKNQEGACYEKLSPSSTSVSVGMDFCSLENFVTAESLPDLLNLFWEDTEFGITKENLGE
Summary of the method: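 Yeast transcription factors carrying a GST tag, as full-length proteins or DNA-binding domains, were produced by PURExpress in vitro transcription/translation. About 100-200 nM protein was applied to universal all-10-mer Agilent arrays, double-stranded by primer extension on fresh or once-stripped slides. Bound protein was detected with fluorescent anti-GST, and scans were normalised with masliner. The Universal PBM Analysis Suite gave each ungapped eight-base word, pooled with its reverse complement, an E-score, a modified Wilcoxon-Mann-Whitney statistic.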

Sequence | PBM E-score
CGAATTTC | 0.276
ATTGTTCG | 0.346
GTTCCACA | -0.0536
ATACATAT | 0.255
CCGGCACG | 0.288
GGTGCCAC | -0.119
TCGCCAAA | -0.0461
GAGATTCC | 0.0978
GATCCGAC | 0.0808
CTCGGAAC | 0.358
GCCAACAC | 0.0745
CGGGTATA | 0.196
ATGCCGGA | 0.36
TGTATAAA | 0.0524
ACGTCGCT | -0.239
AAAACTGT | 0.0544
ATGCGGCG | 0.0251
AGAATTGC | -0.134
CTACGCAA | -0.00413
CATGAGGG | -0.212
ATTTTAGA | 0.0124
GCGCCGGA | 0.355
TACAATAA | 0.14
AATATCCA | 0.17
AGGACAAC | 0.0373

Sequence | PBM E-score
AAAATTAT | 0.316
CTTCCAAA | 0.0435
AGCTTTTC | 0.0452
CAAGCCCA | -0.326
ATTTCCAG | 0.0278
CCACAAGC | -0.273
AACCGAAT | 0.199
ATGGTATA | -0.0158
CGGCCGAA | 0.415
AAGTTTGG | 0.113
ACGGCGTA | 0.0111
ATCCGAGC | 0.219
AGAACAAG | 0.143
TCATAGGA | -0.0683
GTTTCGTA | 0.274
GCCGGCCA | 0.348
AATACCGT | 0.188
ACTTCTAG | -0.28
AGCCGGAG | 0.402
ACTCATTA | -0.0725
CACTTCTG | -0.207
ACCTCGGC | 0.238
TCGCCGCA | 0.0686
CCGAATAC | 0.293
ATATCCGA | 0.343

Sequence | PBM E-score
CAGTCTTA | -0.0806
AAATTATT | 0.212
AATGTTGT | -2e-05
AACGCGGA | 0.178
CACTCGGG | 0.0303
AAATTGAT | 0.159
CCGAACGG | 0.325
TGGATAAA | 0.18
ACACAGGT | -0.289
AGTAATAC | 0.106
ACTTCCGG | 0.335
GCCGGCCC | 0.343
ACGAACTA | 0.157
ATTTCTTC | 0.315
AATTCGGT | 0.301
GACCGGCA | 0.173
CCGACTGA | 0.00051
AACCGGAT | 0.366
CAATCCGA | 0.184
CCCCGAGA | -0.123
CCCGAACA | 0.0635
GGATCCGA | 0.242
ATCGGAAA | 0.344
AGTCTTGG | -0.0577
GTTTCGGA | 0.304

Sequence | PBM E-score
AAGGTTGG | -0.24
GGGATAAC | -0.0432
CCTTCTAG | -0.237
CCCACGAC | -0.199
AAAATCGG | 0.15
ACAGCCCA | -0.0828
CGGAACTA | 0.414
TGCAAGCA | -0.0504
ATATGGAT | -0.0237
AGCCGGCA | 0.404
AGATATCC | 0.0863
AACCGGAA | 0.34
CCAGTCGG | -0.0574
ACAGCCGG | 0.343
GGAAATTA | 0.201
GCAACGGA | 0.294
AAGCCGGT | 0.258
CCGGCTCA | 0.362
AAGCCACC | -0.342
AAATAAAG | 0.045
AGAATGCT | -0.168
AGCCGAAA | 0.364
GAGCAACA | 0.128
CACCGGAC | 0.268
CTGGCTCA | -0.00502

Sequence | PBM E-score
CCCGGAAG | 0.259
AGCCGGTA | 0.306
ACGCGGAG | 0.143
TCCTGCGA | 0.00447
CCCGCGGA | 0.257
AAATATCG | 0.194
GCTACTTA | -0.201
GCCAACCC | -0.059
GATTTCGC | 0.312
ATTAAAAA | 0.323
ATAACAAT | 0.115
CGGAGTGA | 0.153
ACCGGCGA | 0.284
CGTCCCCA | -0.276
TCTGCGAA | -0.186
AACCGGTC | 0.229
CGGAGCGC | 0.107
ATACGAAT | 0.0699
AGTTAACC | -0.0162
ACCGAGAC | 0.0458
ATATTATG | 0.261
GAACCGGC | 0.18
CCGTCAAA | 0.0576
AGAGCCGG | 0.314
AAAAATTA | 0.253

Sequence | PBM E-score
GCTGTTTA | 0.141
GGCCGAGA | 0.348
AGGCCTAA | 0.0613
ATGTCCGG | 0.373
ACAAGTAG | -0.201
CACCCGGA | 0.237
CAAGTGCC | -0.126
AGGGTGAA | -0.136
GTACTATA | 0.176
ATCCGTAA | 0.149
AAGTATCC | 0.0522
CACCTTGA | -0.151
ATCCTTGC | -0.0624
ATGCGGCC | 0.109
ATATATTG | 0.0957
TGCCGACA | 0.222
ATTAAAAG | 0.172
GCGAATAA | 0.0477
ATATGAAT | 0.156
CTGGAACA | 0.122
AATGGGTC | -0.184
CACTGTCC | 0.0762
ATTTGCCG | 0.306
ATATATCC | 0.318
ATTGCCGA | 0.311

Sequence | PBM E-score
AGCTAGCC | -0.0869
CACGGATA | 0.332
CATCCGGG | 0.223
CGTGCGTC | 0.0693
GCAAGAAA | 0.161
CTCAGTAA | -0.0129
AATTTTAA | 0.252
ACCCCGCA | -0.0654
GTGATAAA | 0.179
ATTTATTC | 0.329
CGTATTGC | 0.0559
ACCGCGGG | 0.291
CAGGGAAA | 0.0066
GTCAACGA | -0.0301
TGCCGCAA | 0.135
CCTTGCCA | -0.0398
CGGACCGC | 0.104
CGGTACCA | 0.0778
CGGTACCG | 0.32
ACCATTCC | 0.0171
TCCCGAGA | 0.305
GATCCGTA | 0.17
ATACCGAA | 0.322
CAGTGGAC | -0.0743
CTTCCGCC | 0.024

Sequence | PBM E-score
GGATATGA | 0.0918
GCCCAAGC | -0.0265
CGAGCTCG | 0.308
GTTAGACA | 0.222
CATCCGTA | 0.206
ATCCGGAC | 0.322
CGAAACTA | 0.0737
GATCCGAA | 0.375
ATGCTCTC | -0.0198
AGCCCGGG | 0.268
AAGGGGAC | -0.0399
ACGAATCC | 0.115
CTCCGGAG | 0.416
CGGGGAAG | 0.0845
GCTTGTCC | 0.114
CATTGTGA | -0.164
GACTCAAC | 0.0381
GACCATCC | -0.237
GATCTGAC | -0.0541
AAGAGGAA | 0.23
CAACCGCG | 0.306
CACATCCG | 0.282
ATACCGGA | 0.237
AGCCGGAT | 0.402
CAAACAAG | 0.0388

Sequence | PBM E-score
CGCCGAGC | 0.344
CGCCTAAC | -0.0428
GCTGCGAA | 0.0893
ACTCTTCT | -0.0645
AAACTCGA | 0.0301
GAGGCTGA | -0.172
GTCATTCA | 0.0449
AGTTACGA | 0.107
ACCCCGGG | 0.263
TACGCCGA | 0.237
CCGAACCA | 0.154
GATGCCGC | 0.106
AAGCCGAC | 0.13
TTCGGCAA | 0.336
ATAACAAA | 0.357
GCGGGACC | -0.0189
AGGCCAAA | 0.0579
AGAGAACG | 0.0412
AATCCTGA | 0.0482
GTGAATCA | -0.0703
TGTCGGAA | 0.163
ACGCGGCC | -0.0466
